Compound activity as filed in PubChem.
Compounds with a hit are over-represented: about 3.5% of the library has one in this group of screens.
LmPK inhibitor = blocks Leishmania mexicana pyruvate kinase activity; Q27686; purified LmPK, Kinase-Glo ATP luminescence, 1 h; Potency, µM (top dose mostly 57.5 µM), actives largely listed as inhibitors; 290,000 compounds, 0.37% hits
Target sequence (Q27686 whole entry, looked up): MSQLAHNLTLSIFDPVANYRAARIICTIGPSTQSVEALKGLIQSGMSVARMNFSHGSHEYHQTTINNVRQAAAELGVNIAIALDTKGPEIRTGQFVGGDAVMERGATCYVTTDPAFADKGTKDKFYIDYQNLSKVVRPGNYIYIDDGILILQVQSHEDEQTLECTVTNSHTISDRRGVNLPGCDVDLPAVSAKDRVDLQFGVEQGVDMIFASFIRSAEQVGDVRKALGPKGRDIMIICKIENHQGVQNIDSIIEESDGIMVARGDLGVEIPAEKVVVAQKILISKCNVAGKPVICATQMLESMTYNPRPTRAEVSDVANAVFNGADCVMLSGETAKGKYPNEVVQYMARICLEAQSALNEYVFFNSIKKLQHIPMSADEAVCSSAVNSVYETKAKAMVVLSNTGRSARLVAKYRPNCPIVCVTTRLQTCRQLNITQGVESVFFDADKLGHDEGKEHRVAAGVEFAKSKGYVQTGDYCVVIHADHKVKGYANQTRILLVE
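Purified LmPK (0.1 nM) converted ADP (0.1 mM) to ATP with PEP (0.5 mM) in imidazole buffer pH 7.2 with KCl and MgCl2, 1 h at room temperature. ATP was read by Kinase-Glo luminescence; data normalized to uninhibited and no-enzyme controls.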
TbPYK inhibitor = T. brucei pyruvate kinase inhibition; TbPYK enzyme, Kinase-Glo Plus ATP luminescence, 45 min; Potency, µM (titrated, usually from 76.8 µM), actives largely listed as inhibitors; 410,000 compounds, 0.12% hits; AID 624173; Q57TT1; further: nearly all actives have a fitted effect of over 50% in size
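ADP (130 uM final) triggers the TbPYK reaction after compound addition; incubation is 45 min at room temperature. Kinase-Glo Plus is then added and luminescence imaged. Normalized data are fitted to concentration-effect curves.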
Giardia FBPA inh = Giardia lamblia aldolase inhibition; Potency, µM (titrated, usually from 59.6 µM), actives largely listed as inhibitors; 290,000 compounds, 0.71% hits; purified Giardia FBPA; further: nearly all actives have a fitted effect of over 55% in size
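Giardia FBPA (40 nM reagent) was preincubated 10 min at RT with compound (up to 57.5 uM final), then substrate plus GAPDH/TPI/NAD/arsenate coupling system with diaphorase/resazurin was added; resorufin fluorescence (525/598 nm) was read after 20 min.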
Sm TGR block = S. mansoni TGR enzyme inhibition; Q962Y6; purified TGR, DTNB reduction, TNB absorbance 405 nm; Potency, µM (series often up to 114 µM), hits mostly inhibitors; 360,000 compounds, 3% hits; AID 485364; further: nearly all actives have a fitted effect of over 60% in size
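First, TGR (20 nM dispensed) and NADPH were mixed with compound. Second, a 15 min room-temperature incubation followed. Third, further NADPH and then DTNB were added to start the reaction. Finally, TNB absorbance was monitored kinetically.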
NS1 function inh = influenza NS1 inhibition | Potency, µM (doses to about 46.1 µM) | 270,000 compounds, 0.4% hits | AID 2326; calls by dose curve; further: actives are rising curves; nearly all actives have a fitted effect of over 50% in size
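Growth recovery, yeast-based: influenza A NS1 expressed in S. cerevisiae causes slow growth, and suppressors are detected by OD600. The parent strain without NS1 is used as positive control.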
RE007 growth inh = less growth of the S. pombe RE007 Vpr strain; S. pombe RE007 Vpr strain, BacTiter-Glo ATP luminescence, 24 h; Potency, µM (series often up to 92.2 µM), hits mostly inhibitors; 360,000 compounds, 0.21% hits; active means well fitted falling curve with a large enough effect; inconclusive means small, poorly fitted or top-dose-only effect; inactive means no such curve, though single readings can be large or run the other way; further: nearly all actives have a fitted effect of over 50% in size
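Fission yeast RE007 carrying one integrated HIV-1 vpr copy, seeded at OD 0.01 in PMG+AL medium with 23 nL pinned compound. Grown 24 h at 30 degrees; viability read by BacTiter-Glo luminescence after 5 min.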
Large screens that a line does not name were inactive. Unless noted, the call rests on the fitted dose curve; in most records, active means well fitted curve in the direction sought with a large enough effect; inconclusive means small, poorly fitted or top-dose-only effect, or another doubt; inactive means no such curve, though single readings can be large; an effect the other way counts as inactive or inconclusive.

C=CCOC(=O)NC(c1ccc(F)c(F)c1)C(C(=O)CCl)C(=O)OC (stereo not drawn)	none (no result: LmPK inhibitor, TbPYK inhibitor, Sm TGR block, NS1 function inh, RE007 growth inh)
COc1ccc(C(=O)CCN2CCCC(C)C2)cc1 (stereo not drawn)	Sm TGR block 0.282µM, RE007 growth inh inconclusive
COc1ccc(N2C(=O)NC(=O)/C(=C/c3cccc(OC(=O)c4cccs4)c3)C2=O)cc1Cl	Sm TGR block 14.1µM, NS1 function inh inconclusive
CCc1nnc(NS(=O)(=O)c2ccc(NC(=S)NC(=O)c3ccccc3)cc2)s1	Sm TGR block 40µM
COC(=O)C(C)Oc1ccc2c(c1)O/C(=C\c1ccco1)C2=O (stereo not drawn)	Sm TGR block 20µM
CCc1ccccc1NC(=O)c1sc2nc(C)cc(COC)c2c1N	none (no result: LmPK inhibitor, Giardia FBPA inh, NS1 function inh, RE007 growth inh)
CC(C)CC(NC(=O)C1CCCCC1)C(=O)Nc1cccc(C(F)(F)F)c1 (stereo not drawn)	none (no result: LmPK inhibitor, Giardia FBPA inh, NS1 function inh, RE007 growth inh)
O=C(Nc1ccc(Cl)cc1)c1ccc(-n2cccn2)c([N+](=O)[O-])c1	none
Cc1nc(-c2ccccc2)sc1CCNS(=O)(=O)c1ccc(Br)cc1	none (no result: LmPK inhibitor, Giardia FBPA inh, NS1 function inh, RE007 growth inh)
Cn1c(=O)c2c(nc(CN3CCN(Cc4ccccc4)CC3)n2CCN2CCOCC2)n(C)c1=O	Sm TGR block 40µM
COc1cccc(Cn2c(=O)c(-c3cn(C)c4ccccc34)nc3cnc(N4CCNCC4)nc32)c1	none (no result: LmPK inhibitor, TbPYK inhibitor, Sm TGR block, NS1 function inh, RE007 growth inh)
Nc1nnnn1CC(=O)N/N=C/c1cccs1	none
O=C1CC(N2CCC(c3nc4ccccc4o3)CC2)C(=O)N1 (stereo not drawn)	Sm TGR block 35.5µM
CCOc1ccc(NC(=S)NC(=O)c2ccco2)cc1	Sm TGR block 13µM
COc1ccc(-c2nsc(NC(=O)COc3ccc(C)c(C)c3)n2)cc1	none (no result: LmPK inhibitor, Giardia FBPA inh, NS1 function inh, RE007 growth inh)
CCCC(=O)OCCNc1cc(SCc2ccco2)c2nonc2c1[N+](=O)[O-]	TbPYK inhibitor inconclusive, Sm TGR block 14.1µM
CCCC(=O)O[C@]1(C(=O)COC(C)=O)CC[C@H]2C3C[C@H](F)C4=CC(=O)C=CC4(C)[C@@]3(F)[C@@H](O)CC21C (stereo partly drawn)	none (no result: LmPK inhibitor, Giardia FBPA inh, Sm TGR block, NS1 function inh, RE007 growth inh)
CCCCN(CC)C(=O)CSc1nc2n[nH]c(C)c2c(=N)n1-c1ccc(CC)cc1	none (no result: LmPK inhibitor, Giardia FBPA inh, NS1 function inh, RE007 growth inh)
COc1cc(C(=O)NCc2nc3cccnc3n2Cc2ccc(C)cc2)cc(OC)c1OC	none (no result: LmPK inhibitor, Giardia FBPA inh, NS1 function inh, RE007 growth inh)
NC(=O)C1CCN(c2oc(-c3ccccc3)nc2S(=O)(=O)c2ccc(Br)cc2)CC1	Sm TGR block inconclusive (no result: Giardia FBPA inh)
CCOC(=O)N1CCN(CCC(=O)Nc2ccc(OC)cc2)CC1	none
CC(=O)O[C@H]1C[C@@H]2OC3C=C(C)CCC3(C)[C@@]1(C)[C@@]21CO1 (stereo partly drawn)	RE007 growth inh 3.2µM (no result: LmPK inhibitor, Giardia FBPA inh, Sm TGR block, NS1 function inh)
Cc1ccc(S(=O)(=O)c2nc(-c3ccc(F)cc3)oc2SCC(=O)NC2CCCCC2)cc1	none (no result: LmPK inhibitor, Giardia FBPA inh, NS1 function inh, RE007 growth inh)
C=CCn1c(CNC(=O)c2ccco2)nnc1SCC(=O)N1c2ccccc2Sc2ccccc21	Sm TGR block 35µM
Cc1cccc(Oc2nc3ccccn3c(=O)c2/C=C(\C#N)c2nc3ccccc3s2)c1C	none (no result: LmPK inhibitor, Giardia FBPA inh, NS1 function inh, RE007 growth inh)
CCOC(=O)N1CCN(CCC(=O)Nc2ccc(C)cc2)CC1	none
CCN1CCOC(=O)C1CC(=O)Nc1cc(Cl)ccc1OC (stereo not drawn)	Sm TGR block 14.1µM (no result: LmPK inhibitor, Giardia FBPA inh, NS1 function inh, RE007 growth inh)
c1ccc(CSc2ccc(-c3ccco3)nn2)cc1	Sm TGR block 22µM
CC(=O)Nc1ccc(S(=O)(=O)Nc2ccc(=O)n(Cc3ccc(Cl)c(Cl)c3)c2)cc1	none (no result: NS1 function inh)
CCOc1ccc(N(CC)S(=O)(=O)N2CCCC(C(=O)NCc3ccccc3OCC)C2)cc1 (stereo not drawn)	none (no result: LmPK inhibitor, Giardia FBPA inh, NS1 function inh, RE007 growth inh)
O=c1c(-c2ccc(Cl)cc2)nc2cnc(N3CCNCC3)nc2n1Cc1cccs1	none (no result: LmPK inhibitor, TbPYK inhibitor, Sm TGR block, NS1 function inh, RE007 growth inh)
O=S(=O)(c1ccccc1)c1nc(-c2ccccc2)oc1N1CCCC1	none
O=C1C=CC(=Nc2ccc(F)cc2)O1	TbPYK inhibitor inconclusive, RE007 growth inh 5.01µM (no result: LmPK inhibitor, Giardia FBPA inh, Sm TGR block, NS1 function inh)
Cn1nc(-c2ccccc2)c(-c2ccccc2)c(C(=O)Nc2ccccc2C(N)=O)c1=O	none (no result: LmPK inhibitor, Giardia FBPA inh, NS1 function inh, RE007 growth inh)
COc1ccccc1Nc1nc(N)nc(CN2CCOCC2)n1	Sm TGR block inconclusive
CSc1ccc(C2Nc3cccc4cccc(c34)N2)cc1	Sm TGR block 25µM
Cc1cccc2cc(C#N)c(NCc3ccccc3)nc12	Giardia FBPA inh 18µM (no result: NS1 function inh)
Cc1ccc(C(=O)Nc2nc(C)c(C(=O)N(C)C)s2)o1	LmPK inhibitor inconclusive
COc1ccc(C(OCCN2CCC[C@H](C(=O)O)C2)(c2ccc(OC)cc2)c2ccc(OC)cc2)cc1	none (no result: LmPK inhibitor, TbPYK inhibitor, Sm TGR block, NS1 function inh, RE007 growth inh)
Clc1cccc(CSc2ccc(-c3ccco3)nn2)c1	Sm TGR block 7.1µM (no result: NS1 function inh)
CC(=O)c1ccc(NC(=S)NC(=O)/C=C/c2ccco2)cc1	Sm TGR block 20µM
S=c1nc(-c2ccccc2)n(Cc2ccco2)c2c1CCCC2	Sm TGR block 35.5µM (no result: TbPYK inhibitor, RE007 growth inh)
COC(=O)c1[nH]nc(C(=O)OC(C)(C)C)c1-c1ccccc1	Sm TGR block 22µM
O=C(NC(=S)Nc1ccccn1)c1cncc(Br)c1	none
Cc1ccc(NC(=O)CCl)c(C)c1	Sm TGR block 25.1µM
O/N=C/c1cc(Br)ccc1OCc1ccc(F)cc1	RE007 growth inh 35µM (no result: LmPK inhibitor, Giardia FBPA inh, Sm TGR block, NS1 function inh)
